# In publication PMC7862700, “An all-to-all approach to the identification of sequence-specific readers for epigenetic DNA modifications on cytosine”:
# Legend:
# Assay in all cases: DAPPL (digital affinity profiling via proximity ligation, sequencing); 10 mM Tris-HCl pH 7.5, 50 mM NaCl, 1 mM DTT, 4% glycerol, room temperature, 30 min; GST-TFs on glutathione beads, 16-mer random dsDNA library, 0.1% formaldehyde crosslink after washing; high values mean tight binding
# [1] = molecular target: T1, FEV (Homo sapiens, UniProt Q99581 1-238); conditions: protein: recombinant; tags: N-terminal GST; dsDNA, one strand shown
# T1 sequence: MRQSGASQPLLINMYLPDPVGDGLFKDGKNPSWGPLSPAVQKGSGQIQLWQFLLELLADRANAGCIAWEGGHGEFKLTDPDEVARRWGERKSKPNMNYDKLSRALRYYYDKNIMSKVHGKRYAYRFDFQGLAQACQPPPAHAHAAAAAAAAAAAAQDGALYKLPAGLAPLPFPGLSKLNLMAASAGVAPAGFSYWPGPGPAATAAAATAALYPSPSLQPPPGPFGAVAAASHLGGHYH
# How it was run: (§1)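 Sequencing on an Illumina NextSeq500 followed washing, crosslinking with 0.1% formaldehyde, proximity ligation (BsaI/T4 ligase, 1 h, 37 °C) and PCR amplification of pools that had been incubated for 30 min at room temperature with 200 nmole of a random double-stranded 16-mer DNA library in Tris/NaCl/DTT/glycerol buffer. Each pool held DNA-barcoded human transcription factors, expressed in yeast as GST fusions and captured on glutathione beads, plus a tag-only sample. Binding signal is a hexamer's read frequency for a factor divided by its frequency in the tag-only sample.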
# [2] = molecular target: ETV5 (Homo sapiens, UniProt P41161 1-510); conditions: protein: recombinant; tags: N-terminal GST; dsDNA, one strand shown
# ETV5, sequence (P41161 whole entry): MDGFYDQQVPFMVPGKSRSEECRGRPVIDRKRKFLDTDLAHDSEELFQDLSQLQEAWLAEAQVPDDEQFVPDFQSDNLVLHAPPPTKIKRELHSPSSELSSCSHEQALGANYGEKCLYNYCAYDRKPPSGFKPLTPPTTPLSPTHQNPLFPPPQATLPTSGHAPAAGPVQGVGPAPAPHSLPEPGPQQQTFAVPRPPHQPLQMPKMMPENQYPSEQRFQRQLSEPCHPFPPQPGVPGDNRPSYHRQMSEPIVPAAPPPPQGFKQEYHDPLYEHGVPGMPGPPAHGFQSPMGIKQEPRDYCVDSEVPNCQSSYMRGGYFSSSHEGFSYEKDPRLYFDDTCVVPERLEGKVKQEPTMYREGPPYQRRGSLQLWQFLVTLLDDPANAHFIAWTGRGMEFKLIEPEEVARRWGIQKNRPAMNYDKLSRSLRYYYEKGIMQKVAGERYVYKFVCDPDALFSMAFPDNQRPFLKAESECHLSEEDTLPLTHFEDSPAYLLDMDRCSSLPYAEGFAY
# How it was run: as §1
# [3] = molecular target: HSF1 (Homo sapiens, UniProt Q00613 1-529); conditions: protein: recombinant; tags: N-terminal GST; chain copies: 3; dsDNA, one strand shown
# HSF1, sequence (Q00613 whole entry): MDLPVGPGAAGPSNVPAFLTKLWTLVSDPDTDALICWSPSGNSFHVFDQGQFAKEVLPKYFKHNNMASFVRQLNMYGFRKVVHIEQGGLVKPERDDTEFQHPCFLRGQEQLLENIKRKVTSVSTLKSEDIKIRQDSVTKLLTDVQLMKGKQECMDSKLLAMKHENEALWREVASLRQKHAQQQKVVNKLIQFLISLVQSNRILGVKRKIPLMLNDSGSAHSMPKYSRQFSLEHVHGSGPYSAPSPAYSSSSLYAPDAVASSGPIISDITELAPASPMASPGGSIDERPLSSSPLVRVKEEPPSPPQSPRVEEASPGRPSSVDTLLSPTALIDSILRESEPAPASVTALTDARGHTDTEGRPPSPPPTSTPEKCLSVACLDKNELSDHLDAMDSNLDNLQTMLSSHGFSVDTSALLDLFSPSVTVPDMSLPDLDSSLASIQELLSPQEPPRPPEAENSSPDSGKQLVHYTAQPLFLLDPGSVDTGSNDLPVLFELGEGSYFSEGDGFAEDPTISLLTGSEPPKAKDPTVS
# How it was run: as §1
# [4] = molecular target: T2, SPIC (Homo sapiens, UniProt Q8N5J4 1-248); conditions: protein: recombinant; tags: N-terminal GST; dsDNA, one strand shown
# T2 sequence: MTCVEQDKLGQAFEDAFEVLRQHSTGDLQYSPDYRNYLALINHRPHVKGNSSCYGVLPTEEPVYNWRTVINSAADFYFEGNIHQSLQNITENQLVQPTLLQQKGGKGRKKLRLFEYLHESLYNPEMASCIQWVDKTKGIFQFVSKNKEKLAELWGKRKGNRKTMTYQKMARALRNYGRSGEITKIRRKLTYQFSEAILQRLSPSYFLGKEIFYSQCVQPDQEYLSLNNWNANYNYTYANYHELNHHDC
# How it was run: as §1
# [5] = molecular target: ELF4 (Homo sapiens, UniProt Q99607 1-663); conditions: protein: recombinant; tags: N-terminal GST; dsDNA, one strand shown
# ELF4, sequence (Q99607 whole entry): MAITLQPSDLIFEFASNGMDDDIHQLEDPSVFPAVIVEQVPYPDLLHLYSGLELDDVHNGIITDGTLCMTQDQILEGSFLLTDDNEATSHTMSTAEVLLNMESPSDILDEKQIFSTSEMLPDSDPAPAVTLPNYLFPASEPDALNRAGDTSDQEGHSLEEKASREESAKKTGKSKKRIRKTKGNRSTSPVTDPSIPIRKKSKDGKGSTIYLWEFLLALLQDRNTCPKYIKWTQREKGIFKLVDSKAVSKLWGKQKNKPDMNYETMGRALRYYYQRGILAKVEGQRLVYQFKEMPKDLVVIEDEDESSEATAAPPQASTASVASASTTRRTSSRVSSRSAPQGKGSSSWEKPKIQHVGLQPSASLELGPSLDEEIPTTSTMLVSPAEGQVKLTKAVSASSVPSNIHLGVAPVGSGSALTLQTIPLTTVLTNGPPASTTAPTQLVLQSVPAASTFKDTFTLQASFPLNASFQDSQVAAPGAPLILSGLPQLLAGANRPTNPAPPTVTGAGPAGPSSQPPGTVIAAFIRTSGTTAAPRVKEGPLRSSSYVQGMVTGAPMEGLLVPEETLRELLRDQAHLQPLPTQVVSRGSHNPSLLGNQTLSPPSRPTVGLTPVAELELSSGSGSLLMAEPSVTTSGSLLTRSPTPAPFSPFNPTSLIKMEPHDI
# How it was run: as §1
# [6] = molecular target: T3, ELK4 (Homo sapiens, UniProt P28324-2 1-405); conditions: protein: recombinant; tags: N-terminal GST; dsDNA, one strand shown
# T3 sequence: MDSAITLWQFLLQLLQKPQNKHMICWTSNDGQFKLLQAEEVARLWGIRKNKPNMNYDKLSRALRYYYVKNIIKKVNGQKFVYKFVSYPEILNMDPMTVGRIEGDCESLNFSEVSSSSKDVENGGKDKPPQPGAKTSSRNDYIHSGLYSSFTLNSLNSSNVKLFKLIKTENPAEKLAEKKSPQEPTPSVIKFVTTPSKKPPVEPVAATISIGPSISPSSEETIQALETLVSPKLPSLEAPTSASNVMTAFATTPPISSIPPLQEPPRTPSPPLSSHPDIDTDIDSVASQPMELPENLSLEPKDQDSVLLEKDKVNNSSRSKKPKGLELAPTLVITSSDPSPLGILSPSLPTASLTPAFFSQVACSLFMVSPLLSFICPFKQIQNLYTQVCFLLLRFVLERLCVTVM
# How it was run: as §1
# [7] = molecular target: T4, ETV2 (Homo sapiens, UniProt O00321 1-342); conditions: protein: recombinant; tags: N-terminal GST; dsDNA, one strand shown
# T4 sequence: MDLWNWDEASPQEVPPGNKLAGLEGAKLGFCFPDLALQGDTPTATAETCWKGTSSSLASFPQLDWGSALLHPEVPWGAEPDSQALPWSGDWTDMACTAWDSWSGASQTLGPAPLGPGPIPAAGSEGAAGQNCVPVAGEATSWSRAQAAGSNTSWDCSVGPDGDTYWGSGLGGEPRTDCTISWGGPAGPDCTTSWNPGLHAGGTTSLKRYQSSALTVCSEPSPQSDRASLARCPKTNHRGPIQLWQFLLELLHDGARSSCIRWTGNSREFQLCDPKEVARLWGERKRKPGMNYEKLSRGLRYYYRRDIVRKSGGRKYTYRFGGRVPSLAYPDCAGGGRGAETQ
# How it was run: as §1
# [8] = molecular target: T5, ELF3 (Homo sapiens, UniProt P78545 1-371); conditions: protein: recombinant; tags: N-terminal GST; dsDNA, one strand shown
# T5 sequence: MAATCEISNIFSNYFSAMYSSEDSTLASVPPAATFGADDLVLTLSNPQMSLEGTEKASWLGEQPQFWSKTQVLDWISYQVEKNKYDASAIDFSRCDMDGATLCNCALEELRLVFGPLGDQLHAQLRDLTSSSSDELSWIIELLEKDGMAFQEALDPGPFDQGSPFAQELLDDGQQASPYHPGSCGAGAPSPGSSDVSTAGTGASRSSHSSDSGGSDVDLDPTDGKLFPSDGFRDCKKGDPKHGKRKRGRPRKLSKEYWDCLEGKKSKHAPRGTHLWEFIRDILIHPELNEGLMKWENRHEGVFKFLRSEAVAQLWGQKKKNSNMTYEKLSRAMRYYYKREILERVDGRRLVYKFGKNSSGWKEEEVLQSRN
# How it was run: as §1
# [9] = molecular target: ETV1 (Homo sapiens, UniProt P50549 1-477); conditions: protein: recombinant; tags: N-terminal GST; dsDNA, one strand shown
# ETV1, sequence (P50549 whole entry): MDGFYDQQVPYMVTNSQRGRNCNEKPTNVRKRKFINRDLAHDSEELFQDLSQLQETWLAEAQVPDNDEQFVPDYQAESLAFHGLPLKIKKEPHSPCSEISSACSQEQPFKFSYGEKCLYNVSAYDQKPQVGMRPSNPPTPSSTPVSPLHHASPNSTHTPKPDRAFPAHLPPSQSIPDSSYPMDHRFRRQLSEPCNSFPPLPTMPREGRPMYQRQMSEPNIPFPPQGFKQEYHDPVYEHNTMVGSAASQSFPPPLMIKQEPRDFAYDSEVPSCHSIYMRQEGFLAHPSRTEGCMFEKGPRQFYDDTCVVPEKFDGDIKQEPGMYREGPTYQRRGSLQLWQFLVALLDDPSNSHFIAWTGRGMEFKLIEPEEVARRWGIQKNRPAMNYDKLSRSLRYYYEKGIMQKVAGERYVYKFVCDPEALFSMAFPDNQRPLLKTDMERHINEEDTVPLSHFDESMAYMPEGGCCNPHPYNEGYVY
# How it was run: as §1
# [10] = molecular target: T6, ERF (Homo sapiens, UniProt P50548 1-548); conditions: protein: recombinant; tags: N-terminal GST; dsDNA, one strand shown
# T6 sequence: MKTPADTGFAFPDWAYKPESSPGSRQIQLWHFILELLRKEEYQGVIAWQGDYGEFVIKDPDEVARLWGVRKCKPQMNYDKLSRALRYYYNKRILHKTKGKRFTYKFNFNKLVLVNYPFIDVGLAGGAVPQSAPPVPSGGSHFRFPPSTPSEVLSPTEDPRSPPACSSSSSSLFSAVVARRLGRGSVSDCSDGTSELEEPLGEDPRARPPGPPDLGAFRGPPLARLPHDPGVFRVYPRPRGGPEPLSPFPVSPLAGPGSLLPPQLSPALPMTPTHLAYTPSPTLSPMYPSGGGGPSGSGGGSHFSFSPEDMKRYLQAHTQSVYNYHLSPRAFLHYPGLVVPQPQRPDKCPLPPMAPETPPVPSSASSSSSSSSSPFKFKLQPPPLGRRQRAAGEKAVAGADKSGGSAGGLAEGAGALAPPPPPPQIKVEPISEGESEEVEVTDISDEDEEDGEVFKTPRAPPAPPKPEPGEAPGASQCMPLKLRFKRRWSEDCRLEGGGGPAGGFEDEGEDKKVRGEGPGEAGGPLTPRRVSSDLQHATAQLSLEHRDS
# How it was run: as §1
# [11] = molecular target: T7, ETV3L (Homo sapiens, UniProt Q6ZN32 1-361); conditions: protein: recombinant; tags: N-terminal GST; dsDNA, one strand shown
# T7 sequence: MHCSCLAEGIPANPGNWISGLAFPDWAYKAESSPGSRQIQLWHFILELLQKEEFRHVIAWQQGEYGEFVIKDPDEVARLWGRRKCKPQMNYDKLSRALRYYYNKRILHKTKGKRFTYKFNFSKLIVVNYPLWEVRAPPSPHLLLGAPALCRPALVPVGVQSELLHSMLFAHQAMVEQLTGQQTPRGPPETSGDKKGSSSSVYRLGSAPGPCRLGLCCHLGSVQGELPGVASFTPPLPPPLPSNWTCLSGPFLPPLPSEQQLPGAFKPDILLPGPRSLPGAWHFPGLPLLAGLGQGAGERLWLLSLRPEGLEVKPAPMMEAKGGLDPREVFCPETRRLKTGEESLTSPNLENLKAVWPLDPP
# How it was run: as §1
# [12] = molecular target: T8, ETS2 (Homo sapiens, UniProt P15036 1-469); conditions: protein: recombinant; tags: N-terminal GST; dsDNA, one strand shown
# T8 sequence: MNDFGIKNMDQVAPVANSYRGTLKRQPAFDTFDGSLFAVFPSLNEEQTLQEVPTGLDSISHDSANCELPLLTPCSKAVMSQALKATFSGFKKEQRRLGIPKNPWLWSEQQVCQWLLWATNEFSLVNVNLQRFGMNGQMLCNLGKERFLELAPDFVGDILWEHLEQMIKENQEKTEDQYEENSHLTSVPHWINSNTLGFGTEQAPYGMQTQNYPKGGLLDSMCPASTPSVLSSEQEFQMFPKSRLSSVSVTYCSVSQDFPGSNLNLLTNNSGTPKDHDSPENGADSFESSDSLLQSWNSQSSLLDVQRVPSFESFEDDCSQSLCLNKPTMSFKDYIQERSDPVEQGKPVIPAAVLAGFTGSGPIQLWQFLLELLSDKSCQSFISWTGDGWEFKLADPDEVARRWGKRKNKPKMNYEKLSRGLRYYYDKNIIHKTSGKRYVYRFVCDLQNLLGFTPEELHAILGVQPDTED
# How it was run: as §1
# [13] = molecular target: T9, SPDEF (Homo sapiens, UniProt O95238 1-335); conditions: protein: recombinant; tags: N-terminal GST; dsDNA, one strand shown
# T9 sequence: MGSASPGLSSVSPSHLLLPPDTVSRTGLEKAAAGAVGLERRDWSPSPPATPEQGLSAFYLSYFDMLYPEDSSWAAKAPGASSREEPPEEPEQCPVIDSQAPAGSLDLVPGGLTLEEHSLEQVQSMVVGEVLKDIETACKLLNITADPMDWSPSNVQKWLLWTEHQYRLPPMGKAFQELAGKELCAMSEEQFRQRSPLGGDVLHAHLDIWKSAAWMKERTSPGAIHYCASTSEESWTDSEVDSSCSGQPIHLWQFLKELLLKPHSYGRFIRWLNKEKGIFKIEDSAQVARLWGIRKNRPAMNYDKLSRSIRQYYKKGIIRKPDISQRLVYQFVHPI
# How it was run: as §1
# [14] = molecular target: T10, ETV7 (Homo sapiens, UniProt Q9Y603 1-341); conditions: protein: recombinant; tags: N-terminal GST; dsDNA, one strand shown
# T10 sequence: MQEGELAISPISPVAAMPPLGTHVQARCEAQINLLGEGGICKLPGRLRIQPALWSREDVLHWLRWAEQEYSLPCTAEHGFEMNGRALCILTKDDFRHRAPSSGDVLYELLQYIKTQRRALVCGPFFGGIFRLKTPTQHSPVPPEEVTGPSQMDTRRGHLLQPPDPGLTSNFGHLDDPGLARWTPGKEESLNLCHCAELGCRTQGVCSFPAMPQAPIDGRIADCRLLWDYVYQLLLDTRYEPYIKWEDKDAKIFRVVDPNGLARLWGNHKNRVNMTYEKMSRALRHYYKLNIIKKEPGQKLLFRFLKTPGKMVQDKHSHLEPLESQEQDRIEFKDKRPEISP
# How it was run: as §1
# [15] = molecular target: T11, ELF5 (Homo sapiens, UniProt Q9UKW6-2 1-255); conditions: protein: recombinant; tags: N-terminal GST; dsDNA, one strand shown
# T11 sequence: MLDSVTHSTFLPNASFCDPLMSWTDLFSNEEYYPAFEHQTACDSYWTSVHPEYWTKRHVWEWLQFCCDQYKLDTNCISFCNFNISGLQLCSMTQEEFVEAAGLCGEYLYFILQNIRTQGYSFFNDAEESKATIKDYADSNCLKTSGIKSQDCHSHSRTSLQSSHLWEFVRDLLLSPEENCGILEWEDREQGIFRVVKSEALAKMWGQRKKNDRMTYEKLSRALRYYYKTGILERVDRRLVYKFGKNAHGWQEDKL
# How it was run: as §1
# [16] = molecular target: T12, ETV3 (Homo sapiens, UniProt P41162-2 1-143); conditions: protein: recombinant; tags: N-terminal GST; dsDNA, one strand shown
# T12 sequence: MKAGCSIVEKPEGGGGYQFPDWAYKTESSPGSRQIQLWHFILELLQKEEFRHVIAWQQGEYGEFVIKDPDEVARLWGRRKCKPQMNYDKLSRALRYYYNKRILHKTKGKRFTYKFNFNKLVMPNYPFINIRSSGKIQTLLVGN
# How it was run: as §1
# [17] = molecular target: ETV6 (Homo sapiens, UniProt P41212 1-452); conditions: protein: recombinant; tags: N-terminal GST; dsDNA, one strand shown
# ETV6, sequence (P41212 whole entry): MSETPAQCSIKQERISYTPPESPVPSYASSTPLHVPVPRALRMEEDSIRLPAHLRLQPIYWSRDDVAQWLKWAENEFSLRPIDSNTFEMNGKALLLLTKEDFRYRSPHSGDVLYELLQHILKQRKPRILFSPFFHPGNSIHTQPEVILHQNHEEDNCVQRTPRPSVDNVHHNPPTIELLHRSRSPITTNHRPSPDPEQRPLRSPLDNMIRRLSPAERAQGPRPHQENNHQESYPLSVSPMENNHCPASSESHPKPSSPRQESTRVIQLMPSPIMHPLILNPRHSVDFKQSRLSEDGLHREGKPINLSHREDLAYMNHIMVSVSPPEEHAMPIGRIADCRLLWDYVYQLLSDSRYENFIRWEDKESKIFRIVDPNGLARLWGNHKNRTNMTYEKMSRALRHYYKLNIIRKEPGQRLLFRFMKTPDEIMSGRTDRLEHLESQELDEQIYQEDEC
# How it was run: as §1
sequence,measurement,setting,value
CACTCC,binding signal,[1],"1.28 fold enrichment (6-mer frequency, TF over GST control)"
same,binding signal,[2],"1.27 fold enrichment (6-mer frequency, TF over GST control)"
same,binding signal,[3],"1.05 fold enrichment (6-mer frequency, TF over GST control)"
same,binding signal,[4],"1.28 fold enrichment (6-mer frequency, TF over GST control)"
same,binding signal,[5],"1.34 fold enrichment (6-mer frequency, TF over GST control)"
same,binding signal,[6],"1.35 fold enrichment (6-mer frequency, TF over GST control)"
same,binding signal,[7],"1.17 fold enrichment (6-mer frequency, TF over GST control)"
same,binding signal,[8],"1.23 fold enrichment (6-mer frequency, TF over GST control)"
same,binding signal,[9],"1.27 fold enrichment (6-mer frequency, TF over GST control)"
same,binding signal,[10],"1.15 fold enrichment (6-mer frequency, TF over GST control)"
same,binding signal,[11],"1.33 fold enrichment (6-mer frequency, TF over GST control)"
same,binding signal,[12],"1.17 fold enrichment (6-mer frequency, TF over GST control)"
same,binding signal,[13],"1.2 fold enrichment (6-mer frequency, TF over GST control)"
same,binding signal,[14],"1.24 fold enrichment (6-mer frequency, TF over GST control)"
same,binding signal,[15],"1.18 fold enrichment (6-mer frequency, TF over GST control)"
same,binding signal,[16],"1.26 fold enrichment (6-mer frequency, TF over GST control)"
same,binding signal,[17],"1.28 fold enrichment (6-mer frequency, TF over GST control)"
